Measurements taken from PMC5540273 (PLoS ONE, 2017).

Assays:
Settings in all cases: concentration: 1 μM,replicates: in singlicate; n = 1
[1] = test system: CLK2
[2] = test system: CLK3
[3] = test system: CLK4
[4] = test system: CSF1R-autoinhibited
[5] = test system: CSF1R
[6] = test system: CSK
[7] = test system: CSNK1A1L
[8] = test system: CSNK1A1
[9] = test system: CSNK1D
[10] = test system: CSNK1E
[11] = test system: CSNK1G1
[12] = test system: CSNK1G2
[13] = test system: CSNK1G3
[14] = test system: CSNK2A1
[15] = test system: CSNK2A2
[16] = test system: T1, CTK
T1 construct: gene MATK

[17] = test system: DAPK1
[18] = test system: DAPK2
[19] = test system: DAPK3
[20] = test system: T2, DCAMKL1
T2 construct: gene DCLK1
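Note: KINOMEscan kinase panel screen.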

Row | SMILES | %Inh [1] [%] | %Inh [2] [%] | %Inh [3] [%] | %Inh [4] [%] | %Inh [5] [%] | %Inh [6] [%] | %Inh [7] [%] | %Inh [8] [%] | %Inh [9] [%] | %Inh [10] [%] | %Inh [11] [%] | %Inh [12] [%] | %Inh [13] [%] | %Inh [14] [%] | %Inh [15] [%] | %Inh [16] [%] | %Inh [17] [%] | %Inh [18] [%] | %Inh [19] [%] | %Inh [20] [%]
1 | COC(=O)c1cccc(NC(=O)NC2CCN(c3ccnc(NCc4ccc(F)cc4)n3)CC2)c1 [GSK1379860] | 0 | 11 | 10 | 12 | 1 | 0 | 23 | 0 | 4 | 37 | 0 | 0 | 9 | 7 | 0 | 1 | 0 | 0 | 3 | 0
2 | Cc1ccc(C(=O)Nc2ccc(Oc3ccc4nc(NC(=O)C5CC5)cn4c3)c(F)c2)c(=O)n1-c1ccccc1 | 5 | 2 | 0 | 0 | 100 | 24 | 0 | 29 | 0 | 0 | 2 | 0 | 0 | 0 | 0 | 0 | 0 | 0 | 2 | 2
3 | O=C(Nc1ccc(Oc2ccc3nc(NC(=O)C4CC4)cn3n2)c(F)c1)c1cccn(-c2ccccc2)c1=O | 0 | 0 | 0 | 0 | 100 | 0 | 15 | 39 | 0 | 0 | 0 | 0 | 30 | 0 | 0 | 0 | 0 | 0 | 14 | 4
4 | CN1CCN(CCCNc2nccc(-c3c(-c4ccc(F)cc4)nn4cc(C(N)=O)ccc34)n2)CC1 [GW622475] | 0 | 0 | 12 | 0 | 22 | 11 | 52 | 95.7 | 97.4 | 99.7 | 27 | 0 | 20 | 1 | 33 | 1 | 29 | 10 | 16 | 21
5 | Cc1cccc(-c2nc(Nc3ccncc3)c3sccc3n2)n1 [GW869641] | 15 | 23 | 22 | 42 | 10 | 7 | 17 | 65 | 90 | 94.9 | 0 | 1 | 13 | 6 | 30 | 20 | 18 | 11 | 36 | 0
6 | CNC(=O)c1ccccc1Nc1nc(Nc2cccc(CS(C)(=O)=O)c2)ncc1C.O=CO [GSK1520489] | 94.6 | 86 | 98.9 | 90 | 99.8 | 95.1 | 63 | 46 | 25 | 20 | 27 | 61 | 26 | 92.3 | 98.6 | 38 | 89 | 57 | 81 | 37
7 | O=c1[nH]cc(-c2ccc(O)cc2)c2sc(-c3ccncc3)cc12 [GSK1033723] | 67 | 19 | 95.9 | 2 | 25 | 5 | 13 | 57 | 41 | 46 | 23 | 0 | 13 | 9 | 24 | 0 | 19 | 27 | 30 | 8
8 | CC(=O)c1c(-c2ccncc2)[nH]c(-c2ccncc2)c1C [GW493036] | 82 | 65 | 96.1 | 19 | 12 | 8 | 79 | 93.4 | 93.7 | 90 | 84 | 98.6 | 98.6 | 0 | 8 | 0 | 0 | 0 | 19 | 25
9 | N#Cc1cccc(C(=O)NC2CCN(c3ccnc(Nc4ccc(F)cc4)n3)C2)c1 (stereo not shown) [GSK1379708] | 0 | 0 | 1 | 2 | 1 | 24 | 1 | 0 | 17 | 1 | 0 | 4 | 6 | 0 | 0 | 0 | 0 | 0 | 11 | 0
10 | COc1cc2ncn(-c3cc(OCC4CCCCC4)c(C(N)=O)s3)c2cc1OC [GSK204559] | 2 | 5 | 33 | 0 | 19 | 0 | 22 | 0 | 10 | 0 | 12 | 9 | 32 | 1 | 22 | 0 | 35 | 30 | 64 | 2
11 | COC(=O)c1cccc(NC(=O)NC2CCN(c3ccnc(Nc4cc(OC)c(OC)c(OC)c4)n3)C2)c1 (stereo not shown) [GSK1379767] | 0 | 0 | 8 | 34 | 26 | 0 | 0 | 28 | 0 | 13 | 16 | 0 | 19 | 1 | 29 | 0 | 2 | 0 | 21 | 4
12 | CC(C)S(=O)(=O)N1CCN(Cc2ccc3c(c2)nc(NC(=O)c2ccsc2)n3C[C@H](O)c2ccccc2)CC1 [GW635815] | 91.9 | 79 | 95.5 | 45 | 68 | 13 | 68 | 60 | 56 | 71 | 16 | 5 | 20 | 6 | 37 | 0 | 0 | 0 | 31 | 0
13 | Cl.Nc1n[nH]c2cc(-c3ccccn3)ccc12 [GSK2189892] | 0 | 18 | 31 | 0 | 8 | 0 | 0 | 0 | 0 | 21 | 11 | 0 | 31 | 0 | 0 | 0 | 0 | 0 | 19 | 19
14 | CCNCC(Cc1ccccc1)NC(=O)c1cc(Br)c(-c2ccnc3[nH]ccc23)s1.Cl.Cl (stereo not shown) [GSK1383280] | 71 | 47 | 59 | 0 | 55 | 6 | 6 | 0 | 32 | 39 | 8 | 5 | 46 | 87 | 71 | 0 | 7 | 9 | 28 | 42
15 | CCn1c(-c2nonc2N)nc2cncc(Br)c21 [SB-738004] | 77 | 9 | 37 | 95.1 | 5 | 11 | 0 | 12 | 13 | 19 | 5 | 0 | 7 | 0 | 21 | 0 | 39 | 55 | 46 | 18
16 | COc1cccc(CNC(=O)NC2CCN(c3ccnc(Nc4cc(OC)c(OC)c(OC)c4)n3)C2)c1 (stereo not shown) [GSK1379765] | 0 | 0 | 16 | 29 | 15 | 20 | 16 | 0 | 14 | 18 | 0 | 0 | 27 | 3 | 0 | 0 | 0 | 0 | 14 | 19
17 | CCn1c(-c2nonc2N)nc2cncc(CNC3CCNCC3)c21.Cl [SB-747651] | 17 | 7 | 56 | 0 | 10 | 0 | 19 | 0 | 26 | 21 | 24 | 0 | 0 | 0 | 0 | 0 | 41 | 0 | 27 | 7
